Assay results taken from PubChem BioAssay AID1159580 (chemical genetic matrix, 2015).
Hit rate of the full screen: of about 5,500 compounds, about 2,000 (36%) were called active. Another 18% or so got no clear call; they are omitted. Cut-off read from the data, not from the text of the source: active = normalized growth mostly below about 0.91 (no sharp cut-off); inconclusive = no clear call, values can overlap the other calls; inactive = mostly above about 0.92. The list shows a part of the results.

Assay: chemical genetic growth profiling, strain panel (AID 1159580);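 note: tested at 20 µM; growth read once vehicle control cultures reached saturation at 30 °C; 1 = growth at the plate median or of vehicle wells; lower values mean less growth of the strain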
Conditions: S. cerevisiae deletion strains, growth OD
[1] = locus YDL101C, strain DUN1, hits give low values
[2] = locus YHR030C, strain SLT2, hits give low values
[3] = locus YHR079C, strain IRE1, hits give low values
[4] = locus YJL095W, strain BCK1, hits give low values
[5] = locus YJR066W, strain TOR1, hits give low values
[6] = locus YLR113W, strain HOG1, hits give low values
[7] = locus YNL183C, strain NPR1, hits give low values
[8] = locus YOR231W, strain MKK1, hits give low values
[9] = locus YPL256C, strain CLN2, hits give low values
[10] = locus YDR150W, strain NUM1, hits give low values
[11] = locus YJR075W, strain HOC1, hits give low values
[12] = locus YNL128W, strain TEP1, hits give low values
[13] = locus YNL153C, strain GIM3, hits give low values

Measured: normalized growth

O=S(=O)(NC(=S)Nc1ccc(Cl)c(Cl)c1)c1ccccc1
inactive: locus YAR019C, strain CDC15, hits give low values 1.01 | locus YBL105C, strain PKC1, hits give low values 1.01 | locus YBR135W, strain CKS1, hits give low values 0.997 | locus YBR136W, strain MEC1, hits give low values 1 | locus YBR160W, strain CDC28, hits give low values 1 | locus YDL017W, strain CDC7, hits give low values 1.01 | locus YDL028C, strain MPS1, hits give low values 1 | [1] 1.01 | locus YDL108W, strain KIN28, hits give low values 1 | locus YDL132W, strain cdc53, hits give low values 0.993 | locus YDL214C, strain PRR2, hits give low values 1.02 | locus YDR052C, strain DBF4, hits give low values 1.01 | locus YDR054C, strain cdc34, hits give low values 1.01 | locus YDR226W, strain ADK1, hits give low values 0.991 | locus YDR477W, strain SNF1, hits give low values 1.02 | locus YER123W, strain YCK3, hits give low values 1 | locus YER133W, strain GLC7, hits give low values 1.01 | locus YFL009W, strain cdc4, hits give low values 1.01 | locus YFL029C, strain CAK1, hits give low values 1 | locus YFR003C, strain YPI1, hits give low values 1 | locus YFR019W, strain FAB1, hits give low values 1 | locus YFR028C, strain CDC14, hits give low values 1 | locus YGR040W, strain KSS1, hits give low values 1.01 | locus YGR052W, strain FMP48, hits give low values 1.12 | locus YGR092W, strain DBF2, hits give low values 0.988 | [2] 1.1 | [3] 1 | locus YHR082C, strain KSP1, hits give low values 1.09 | locus YHR205W, strain SCH9, hits give low values 0.995 | locus YIL147C, strain SLN1, hits give low values 1 | [4] 1.05 | locus YJL128C, strain PBS2, hits give low values 0.995 | locus YJL157C, strain FAR1, hits give low values 1.01 | locus YJR016C, strain ILV3, hits give low values 0.995 | locus YJR066W, strain TOR1 (second series), hits give low values 0.992 | [5] 1.13 | locus YKL048C, strain ELM1, hits give low values 1.02 | locus YKL067W, strain YNK1, hits give low values 0.995 | locus YKL101W, strain HSL1, hits give low values 1 | locus YKL193C, strain SDS22, hits give low values 1 | locus YKL203C, strain TOR2, hits give low values 1.07 | [6] 1.03 | locus YLR133W, strain CKI1, hits give low values 1.01 | locus YLR403W, strain SFP1, hits give low values 1.02 | locus YML070W, strain DAK1, hits give low values 0.999 | locus YMR001C, strain CDC5, hits give low values 1 | locus YMR205C, strain PFK2 (second series), hits give low values 1 | locus YMR277W, strain FCP1, hits give low values 1 | locus YNL006W, strain LST8, hits give low values 0.984 | locus YNL020C, strain ARK1, hits give low values 1 | locus YNL161W, strain CBK1, hits give low values 0.996 | [7] 0.986 | locus YNL207W, strain RIO2, hits give low values 1.01 | locus YNL222W, strain SSU72, hits give low values 0.995 | locus YNL307C, strain MCK1 (second series), hits give low values 0.987 | locus YOL078W, strain AVO1, hits give low values 1 | locus YOL136C, strain PFK27, hits give low values 1 | locus YOR061W, strain CKA2, hits give low values 1.02 | locus YOR119C, strain RIO1, hits give low values 1.13 | [8] 1.02 | locus YOR329C, strain SCD5, hits give low values 1.01 | locus YPL031C, strain PHO85, hits give low values 1.02 | locus YPL153C, strain RAD53, hits give low values 1 | locus YPL204W, strain HRR25, hits give low values 0.999 | locus YPL209C, strain IPL1, hits give low values 0.996 | [9] 1.01 | locus YPR025C, strain CCL1, hits give low values 0.998 | locus YPR106W, strain ISR1, hits give low values 1.01 | locus YPR111W, strain DBF20, hits give low values 0.994 | strain NNK1, hits give low values 1 | strain TSCII, hits give low values 0.999

S=C(NCc1cccnc1)Nc1ccccc1Cl
active: [2] 0.538 | locus YLR085C, strain ARP6, hits give low values 0.584
inactive: locus YAL013W, strain DEP1, hits give low values 0.987 | locus YBR229C, strain ROT2, hits give low values 1 | locus YCL061C, strain MRC1, hits give low values 0.988 | [1] 0.989 | [10] 0.953 | locus YEL061C, strain CIN8, hits give low values 0.975 | locus YGR078C, strain PAC10, hits give low values 0.989 | locus YGR229C, strain SMI1, hits give low values 0.991 | locus YHR087W, strain rtc3, hits give low values 1.01 | locus YJR043C, strain POL32, hits give low values 0.984 | [11] 1.02 | locus YLR039C, strain RIC1, hits give low values 0.939 | locus YLR058C, strain SHM2 (second series), hits give low values 0.987 | locus YLR262C, strain YPT6, hits give low values 0.982 | locus YML094W, strain GIM5, hits give low values 0.953 | locus YMR219W, strain ESC1, hits give low values 0.992 | locus YMR263W, strain SAP30, hits give low values 0.968 | [12] 0.994 | [13] 0.98 | locus YNL298W, strain CLA4 (second series), hits give low values 0.959 | locus YNL322C, strain KRE1, hits give low values 1 | locus YNR030W, strain Alg12, hits give low values 0.987 | locus YOL006C, strain TOP1, hits give low values 1 | locus YPL055C, strain LGE1, hits give low values 0.961 | locus YPL241C, strain CIN2, hits give low values 0.97 | locus YPR135W, strain CTF4, hits give low values 0.745

COc1ccc(C(=O)NCc2cccnc2)cc1C(=O)NCc1cccnc1
inactive: locus YAL040C, strain CLN3, hits give low values 0.994 | locus YCL061C, strain MRC1 (second series), hits give low values 1.01 | [10] 1 | locus YDR363W, strain ESC2, hits give low values 1 | locus YER002W, strain NOP16, hits give low values 0.997 | [11] 1.02 | locus YMR307W, strain GAS1, hits give low values 1.01 | [12] 1.01 | [13] 1.02 | locus YNL175C, strain NOP13, hits give low values 1.02 | locus YNL197C, strain WHI3, hits give low values 1.04 | locus YNL224C, strain SQS1, hits give low values 1 | locus YOR083W, strain WHI5 (second series), hits give low values 1.02

O=P(O)(O)C(O)(Cc1cccnc1)P(=O)(O)O
inactive: [2] 0.969 | [3] 0.963 | [4] 0.969 | [5] 0.936 | [6] 0.919 | [7] 0.897 | [8] 0.966 | [9] 0.933
